Results filed as inconclusive are left out. Unmarked numbers belong to inactive results. Active and inactive are the calls of the source. Calls come from the whole dose curve; as a rule, active = well fitted cell-killing curve with a large enough effect in the repeat runs; inconclusive = weak or mixed curves, or effect the other way; inactive = flat fitted curve, though single readings scatter.

40 compounds from PubChem BioAssay (Tox21) can be followed below.
% is set by controls: 0 for no effect and ±100 for the full control effect.

The experiment can be described thus: qHTS assay to identify small molecule antagonists of the constitutive androstane receptor (CAR) signaling pathway - cell viability counter screen (AID 1224837). Note: nearly all actives have a fitted effect of over 45% in size. The note with it: HepG2-CYP2B6-hCAR viability, CellTiter-Fluor, 23 h, co-treated with 50 nM CITCO; series mostly up to 92.4 µM. An excerpt: National Center for Advancing Translational Sciences [NCATS]
NIH Chemical Genomics Center [NCGC]
U.S. Environmental Protection Agency [EPA]
National Institutes of Environmental Health Sciences [NIEHS]
National Toxicology Program [NTP]
U.S. Food and Drug Administration [FDA]
The constitutive androstane receptor (CAR) is a nuclear receptor which regulates multiple drug metabolizing enzymes (DMEs) and transporters. Activating CAR will generally increase the transcription and subsequent translation of CYP2B6 and CYP3A4. These two DMEs represent about 50% of the drug metabolizing potential in the body. When CAR is deactivated, the metabolizing potential in the body will decrease, subsequently increasing the toxicity in the body or lowering the therapeutic potential of a pro-drug. Recently, there have also been studies performed indicating CARs role in energy metabolism and cancer therapy. Therefore, inhibiting CARs activity could have a potential effect on diabetes and cancer. Identifying environmental toxins and compounds which modulate CAR, through the use of the Tox21 10K compound collection, will be an important step in determining the toxicity and potential therapeutic effects these factors will have on the human body. To differentiate true CAR antagonists from cytotoxic substances, the assay is multiplexed with a cell viability assay.
Tox21 Assay Protocol Summary:
A double-stable (hCAR and CYP2B6-2.2kb) transfected cell line, derived from human hepatoma (HepG2) cells, was utilized for the duration of the quantitative high-throughput screens. The HepG2-CYP2B6-hCAR cells were dispensed at 2500 cells/4 uL/well in 1536-well white solid bottom plates using a Multidrop Combi. After the assay plates were incubated at 37 C/5% CO2 for 4 hrs, 23 nL of compounds at 15 concentrations (from 5-48 columns) or positive control (from 1 to 4 columns) were transferred to the assay plates using a Pintool station. One uL of CITCO (final concentration = 50 nM) was added, using a Flying Reagent Dispenser, inside each well. After a 23 hr incubation period at 37 C/5% CO2, 1 uL of CellTiter-Fluor reagent was added into each well of the assay plates using a Flying Reagent Dispenser. The fluorescence intensity in the plates was then measured using a ViewLux plate reader.
(In general: In qHTS, concentration-response curves come from the screen itself.)
As for `CC(C)OCCO`, the outcome was inactive.

As for `CC(=O)SCC(CC(=O)c1ccc(C)cc1)C(=O)O` (stereo not given), the result was inactive.

`CCCCCCCCS(=O)(=O)O`: the result was inactive.

On to `O=C(O)CCCCCCCCCC(=O)O`, for which the result was inactive.

In the case of `CC(=O)Nc1ccc(OCCOCCOc2ccc(NC(C)=O)cc2)cc1`, the outcome was inactive.

Regarding `COC(=O)C(c1ccccc1Cl)N1CCc2sccc2C1` (stereo not given), the outcome was inactive.

With `C=CCN(CC=C)CC=C`, the outcome was inactive.

Consider `O=c1[nH]c(=O)c2cn[nH]c2[nH]1`, for which the outcome was inactive.

On to `Cc1ccc(S(=O)(=O)NC(=O)NN2CC3CCCC3C2)cc1` (stereo not given), for which the outcome was inactive.

On to `CC1(C)CC(N)CC(C)(C)N1`, for which the result was inactive.

On to `C/C=C(\C)C=O`, for which the outcome was inactive.

Regarding `CC(=O)/C=C/C=C1/C2CCC(C2)C1(C)C` (stereo not given), the result was inactive.

As to `CC(C)(C)C(=O)CCc1ccc(Cl)cc1`, the result was inactive.

Take `C=C(C)C(=O)OCCOC1CC2CC1C1C=CCC21` (stereo not given): the result was inactive.

Take `O=C(O)CCC(=O)Nc1ccc(S(=O)(=O)Nc2nccs2)cc1`: the outcome was inactive.

Regarding `BrCCOc1ccccc1`, the outcome was inactive.

For `N=C(N)S(=O)O`, the outcome was inactive.

With `COc1ccccc1N1CCN(CC(O)COc2cc(OC)c(OC)c(OC)c2)CC1` (stereo not given), the outcome was inactive.

With `CCC(C)(C)C`, the outcome was inactive.

For `O=C1CCCc2c(O)cccc21`, the outcome was inactive.

For `C[C@@H]1NC(=O)[C@@H](N)CNC(=O)[C@H](C2CCNC(N)=N2)NC(=O)/C(=C/NC(N)=O)NC(=O)[C@H](CNC(=O)C[C@@H](N)CCCN)NC1=O` (stereo not given in full), the activity change, negative = cytotoxicity was 0.72% [at 0.349 µM].

As for `CC(C)C[P+](C)(CC(C)C)CC(C)C`, the result was inactive.

For the compound `CCCCCCCCOCCC#N`, the outcome was inactive.

Turning to `COC(C)(C)CC(C)=O`, the result was inactive.

Take `Cc1ccc(OC(=O)CC(C)C)cc1`: the outcome was inactive.

As for `CCOC(=O)CN1CCCC1=O`, the result was inactive.

With `CCCCCCCC(=O)N(C)C`, the outcome was inactive.

In the case of `CC(C)(C)C(=O)NCCCC(=O)O`, the outcome was inactive.

On to `O=C(CCBr)N1CCN(C(=O)CCBr)CC1`, for which the outcome was inactive.

For `Cc1cc2c(cc1CC(=O)c1sccc1S(=O)(=O)Nc1onc(C)c1Cl)OCO2`, the outcome was inactive.

In the case of `N#Cc1cc(NC(=O)C(=O)O)c(Cl)c(NC(=O)C(=O)O)c1`, the outcome was inactive.

On to `N#Cc1ccccc1C#N`, for which the result was inactive.

With `CCCCCCC(=O)c1ccccc1`, the outcome was inactive.

Take `CC1(C)S[C@@H]2[C@H](NC(=O)Cc3ccccc3)C(=O)N2[C@H]1C(=O)O` (tested in a mixture with another compound): the result was inactive.

With `O=C(O)/C=C(\CC(=O)O)C(=O)O`, the result was inactive.

For the compound `Cc1ccc(O)c([N+](=O)[O-])c1`, the result was inactive.

Turning to `NC[C@H]1O[C@H](O[C@H]2[C@H](O)[C@@H](O[C@H]3O[C@H](CO)[C@@H](O)[C@H](N)[C@H]3O)[C@H](N)C[C@@H]2N)[C@H](N)[C@@H](O)[C@@H]1O`, the activity change, negative = cytotoxicity is -13.6% [at 19 µM].

As to `CCC(=O)OCCOc1ccccc1`, the result was inactive.

For the compound `COC(=O)c1ccc(C(=O)O)cc1`, the outcome was inactive.

On to `CC/C=C\CCCCCCCCCCOC(C)=O`, for which the outcome was inactive.
